# From paper PMC5700166
# Legend:
# Test in all cases: protein-binding microarray (PBM); PBM: ~300 nM protein, 6 mM HEPES pH 7.8, 80 mM KCl, 0.5 mM EDTA, 0.5 mM EGTA, 6% glycerol, 35 ng/ul poly-dIdC, 1% milk, 1 h, room temperature; Ap Aiptasia and Nv Nematostella (sea anemones) / Co Capsaspora / Aq Amphimedon (sponge) / Dm Drosophila / Hu human; RHD is the Rel homology domain; high values mean tight binding
# Details in all cases: dsDNA, one strand shown
# [1] = target: T1, GST-Ap-NF-kB RHD (Exaiptasia pallida (Aiptasia), UniProt A0A913YAJ5 2-422)
# T1 sequence: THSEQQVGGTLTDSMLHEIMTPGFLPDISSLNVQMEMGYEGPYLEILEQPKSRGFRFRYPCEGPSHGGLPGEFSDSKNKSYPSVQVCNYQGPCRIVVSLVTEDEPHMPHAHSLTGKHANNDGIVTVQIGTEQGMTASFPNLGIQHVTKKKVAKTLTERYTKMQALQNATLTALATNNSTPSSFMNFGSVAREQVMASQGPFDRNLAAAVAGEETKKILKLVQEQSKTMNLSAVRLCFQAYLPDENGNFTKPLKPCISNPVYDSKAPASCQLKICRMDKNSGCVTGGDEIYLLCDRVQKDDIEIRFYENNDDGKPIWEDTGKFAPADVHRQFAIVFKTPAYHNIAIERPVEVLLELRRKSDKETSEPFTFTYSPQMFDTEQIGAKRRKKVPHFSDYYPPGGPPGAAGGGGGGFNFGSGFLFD
# [2] = target: T2, GST-Nv-NF-kB (Cys allele) (Nematostella vectensis, UniProt E5G601 2-411)
# T2 sequence: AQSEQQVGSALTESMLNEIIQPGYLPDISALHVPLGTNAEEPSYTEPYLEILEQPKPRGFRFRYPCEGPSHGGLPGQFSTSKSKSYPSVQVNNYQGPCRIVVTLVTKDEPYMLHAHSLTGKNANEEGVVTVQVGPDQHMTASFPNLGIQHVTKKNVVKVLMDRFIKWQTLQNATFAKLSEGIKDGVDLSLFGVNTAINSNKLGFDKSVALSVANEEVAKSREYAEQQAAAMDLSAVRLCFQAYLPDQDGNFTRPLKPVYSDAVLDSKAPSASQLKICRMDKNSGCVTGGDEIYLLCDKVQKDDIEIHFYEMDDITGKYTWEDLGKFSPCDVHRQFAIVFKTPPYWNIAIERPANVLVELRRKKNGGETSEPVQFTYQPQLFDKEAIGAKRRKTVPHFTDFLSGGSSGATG
# [3] = target: T3, GST-Co-NF-kB (Capsaspora owczarzaki, UniProt F1ARL5 200-546)
# T3 sequence: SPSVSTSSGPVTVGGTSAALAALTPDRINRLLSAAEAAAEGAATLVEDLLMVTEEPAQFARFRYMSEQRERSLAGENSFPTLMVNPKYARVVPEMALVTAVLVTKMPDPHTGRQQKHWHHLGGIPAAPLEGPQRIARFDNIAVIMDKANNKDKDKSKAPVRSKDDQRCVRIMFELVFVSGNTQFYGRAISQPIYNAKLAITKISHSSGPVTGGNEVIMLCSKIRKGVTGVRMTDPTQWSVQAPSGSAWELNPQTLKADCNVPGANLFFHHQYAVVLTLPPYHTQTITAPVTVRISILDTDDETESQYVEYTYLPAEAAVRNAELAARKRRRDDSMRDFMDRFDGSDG
# [4] = target: T4, GST-Dm-Relish (Drosophila melanogaster, UniProt Q94527 99-473)
# T4 sequence: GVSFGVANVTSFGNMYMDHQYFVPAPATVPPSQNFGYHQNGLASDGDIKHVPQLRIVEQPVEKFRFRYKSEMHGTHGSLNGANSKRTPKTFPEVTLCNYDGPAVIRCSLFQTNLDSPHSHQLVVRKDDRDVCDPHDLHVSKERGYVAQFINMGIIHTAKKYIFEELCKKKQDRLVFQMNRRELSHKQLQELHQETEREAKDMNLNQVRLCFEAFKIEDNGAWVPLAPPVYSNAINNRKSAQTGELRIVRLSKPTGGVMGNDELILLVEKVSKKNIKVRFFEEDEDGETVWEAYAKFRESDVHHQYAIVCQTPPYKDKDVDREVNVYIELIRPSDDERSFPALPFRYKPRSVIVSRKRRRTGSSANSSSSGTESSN
# [5] = target: T5, GST-Aq-NF-kB (Amphimedon queenslandica, UniProt A9Y5G7 2-389)
# T5 sequence: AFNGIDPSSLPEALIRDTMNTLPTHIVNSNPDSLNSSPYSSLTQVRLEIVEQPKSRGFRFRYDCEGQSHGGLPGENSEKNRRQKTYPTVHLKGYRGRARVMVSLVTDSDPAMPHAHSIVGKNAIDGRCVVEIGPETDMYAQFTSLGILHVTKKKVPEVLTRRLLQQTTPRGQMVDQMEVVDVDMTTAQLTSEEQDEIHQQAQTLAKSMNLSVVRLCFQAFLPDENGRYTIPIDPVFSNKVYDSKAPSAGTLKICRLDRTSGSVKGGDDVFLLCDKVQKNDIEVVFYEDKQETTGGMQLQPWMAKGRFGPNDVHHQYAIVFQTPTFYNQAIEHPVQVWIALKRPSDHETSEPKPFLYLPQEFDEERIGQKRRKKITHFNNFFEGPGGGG
Sequence,binding signal [1] [z-score],binding signal [2] [z-score],binding signal [3] [z-score],binding signal [4] [z-score],binding signal [5] [z-score]
CCGATTAACATCAGGGGAGCCCCTGATGTTAATCGGGTCTTGATTCGCTTGACGCTGCTG,8.45,6.25,3.64,8.74,8.27
CCGATTAACATCAAAAAATGCCCTGATGTTAATCGGGTCTTGATTCGCTTGACGCTGCTG,2.08,3.03,1,3.67,4.05
CCGATTAACATCAGCACCCCCCCTGATGTTAATCGGGTCTTGATTCGCTTGACGCTGCTG,5.67,3.51,4.07,4.44,4.32
CCGATTAACATCAAAAAGTTCCCTGATGTTAATCGGGTCTTGATTCGCTTGACGCTGCTG,4.61,5.3,4.37,6.54,5.9
CCGATTAACATCACCCCCCCCCGTGATGTTAATCGGGTCTTGATTCGCTTGACGCTGCTG,7.33,5.51,7.6,6.11,5.46
CCGATTAACATCACGGAATACCCTGATGTTAATCGGGTCTTGATTCGCTTGACGCTGCTG,3.79,4.14,1.67,4.64,4.52
CCGATTAACATCAGGGAGCTCCCTGATGTTAATCGGGTCTTGATTCGCTTGACGCTGCTG,4.49,3.24,1.46,3.76,6.36
CCGATTAACATCAAATATTCCCATGATGTTAATCGGGTCTTGATTCGCTTGACGCTGCTG,4.02,4.31,3.51,2.7,3.63
CCGATTAACATCACGGGATTTCCTGATGTTAATCGGGTCTTGATTCGCTTGACGCTGCTG,4.81,4.51,1.37,7.57,6.62
CCGATTAACATCAGGAAATCCCATGATGTTAATCGGGTCTTGATTCGCTTGACGCTGCTG,4.15,3.68,1.17,8.1,5.09
CCGATTAACATCAAATTCCCAGTTGATGTTAATCGGGTCTTGATTCGCTTGACGCTGCTG,1.52,3.74,2.97,4.29,2.37
CCGATTAACATCAATGCACCCCCTGATGTTAATCGGGTCTTGATTCGCTTGACGCTGCTG,4.19,2.93,3.47,3.29,3.4
CCGATTAACATCAAGGGAAACCCTGATGTTAATCGGGTCTTGATTCGCTTGACGCTGCTG,4.71,5.3,2.82,7.64,5.8
CCGATTAACATCAAGGGGAGTCCTGATGTTAATCGGGTCTTGATTCGCTTGACGCTGCTG,6.71,4.83,2.5,8.01,5.29
CCGATTAACATCAAACCCCCCCGTGATGTTAATCGGGTCTTGATTCGCTTGACGCTGCTG,6.76,3.82,5.57,7,4.9
CCGATTAACATCAACCACCCCCTTGATGTTAATCGGGTCTTGATTCGCTTGACGCTGCTG,3.52,3.02,2.25,2.48,3.83
CCGATTAACATCAATCGTCCCCCTGATGTTAATCGGGTCTTGATTCGCTTGACGCTGCTG,5.15,4.15,6.83,2.93,4.81
CCGATTAACATCATCTCCCCCCATGATGTTAATCGGGTCTTGATTCGCTTGACGCTGCTG,4.75,2.53,8,2.29,4.57
CCGATTAACATCAACAGGGAAAATGATGTTAATCGGGTCTTGATTCGCTTGACGCTGCTG,3.23,4.25,2.91,1.32,3.33
CCGATTAACATCAAGGGGGTGACTGATGTTAATCGGGTCTTGATTCGCTTGACGCTGCTG,4.68,3.59,3.04,2.43,4.26
CCGATTAACATCAGGGGAAGGACTGATGTTAATCGGGTCTTGATTCGCTTGACGCTGCTG,4.32,4.53,4.12,8.23,5.22
CCGATTAACATCAGGGGATCCACTGATGTTAATCGGGTCTTGATTCGCTTGACGCTGCTG,7.41,5.27,2.76,9.75,6.81
CCGATTAACATCACGTTATTCCCTGATGTTAATCGGGTCTTGATTCGCTTGACGCTGCTG,2.79,2.96,2.74,4.77,2.9
CCGATTAACATCAGAACTTTCCCTGATGTTAATCGGGTCTTGATTCGCTTGACGCTGCTG,4.2,6.87,3.78,2.67,7.19
CCGATTAACATCAAACAACCCCCTGATGTTAATCGGGTCTTGATTCGCTTGACGCTGCTG,5.66,4.5,2.66,5.24,5.17
CCGATTAACATCAACGCCCCCCCTGATGTTAATCGGGTCTTGATTCGCTTGACGCTGCTG,5.09,4.29,4.15,4.35,4.73
CCGATTAACATCAAATTCCCTCGTGATGTTAATCGGGTCTTGATTCGCTTGACGCTGCTG,3.11,4.96,2.32,3.26,4.09
CCGATTAACATCAGGGAGTCCCATGATGTTAATCGGGTCTTGATTCGCTTGACGCTGCTG,4.64,3.33,1.13,9.06,4.21
